In general, inhibition refers to the drop in the measured response relative to a control, in per cent.

Structures are written as SMILES. “And” between values parts separate entries of the source, which are not always exact repeats. Equal entries are not always repeated. Out of some 290,000 compounds screened, about 27,000 (9.3%) were called active. The list comes from a sample in which actives are over-represented; it also holds similar structures and randomly drawn compounds. Unmarked numbers belong to inactive results. Rule as the data show it: active = inhibition mostly above about 28% (no sharp cut-off); inactive = mostly below about 43%.

A short description of this experiment: A qHTS for Small Molecule Inhibitors of Shiga Toxin. Also: 0% is about no effect. The conditions noted are these: Vero cells, Shiga toxin protein synthesis inhibition reporter; at 38.7 µM, hits give high values. A general note: Quantitative high-throughput screening tests each substance at several concentrations.
Consider `COc1ccc(C(CCN2CCOCC2)c2c(OC)cc(OC)c3c2OC(=O)CC3c2ccc(OC)cc2)cc1` (configuration not stated), for which the inhibition is -0.588%.
For `COc1ccc(C(=O)NC(C)c2nccs2)cc1OC1CCN(C(C)C)CC1` (configuration not stated) the value was -1.47%; for `Cc1n[nH]c(C)c1S(=O)(=O)N1CCCC(C(=O)Nc2ccc(Br)cc2)C1` (configuration not stated), 3.93%; for `CC(C)CC(=O)Nc1nnc(S(=O)(=O)N(C)c2ccc(Cl)cc2)s1`, -4.79%.
In the case of `CCn1c(SCC(=O)Nc2ccc(Br)cc2)nc2sc3c(c2c1=O)CCN(C)C3`, the inhibition was 18.8%.
As for `COc1cc(OC)c2c(C)cc(=O)oc2c1C(CCN1CCCCC1)c1ccc(N(C)C)cc1` (configuration not stated), the figure is -4.37%.
For `CC(=O)Nc1ccc(N2C(=O)C3C4C=CC(CC4)C3C2=O)cc1` (configuration not stated) the value was 11.7%; for `Cc1nc(-c2ccccc2)sc1C(=O)/C=C/N(C)C`, 127% (active); for `CCCCCn1c(=O)[nH]c2cc(C(=O)NCCCN3CCCCC3C)ccc2c1=O` (configuration not stated), -23.9%.
On to `C/C(=C\C(=O)c1ccccc1)Nc1cccc(O)c1`, for which the inhibition is 141% (active).
Turning to `C=C1CCN(Cc2ccc(OC)cc2)S(=O)(=O)c2ccccc21`, the inhibition is -5.84%.
As for `O=C(Nc1nnc(C2CC2)s1)c1cc(Cl)sc1Cl`, the inhibition is 48% (active).
As to `COC(=O)c1ccccc1NC(=O)Cc1ccccc1OC`, the inhibition is 0.83%.
On to `COc1ccc(CCNc2nc(C)cc(C)n2)cc1OC`, for which the inhibition was 23.6%.
`O=C(Nc1ccc(O)cc1)c1ccc(NC(=O)c2ccco2)cc1`: the inhibition was 32.1% (active).
As for `COC(=O)c1sccc1NC(=O)c1csc2c1CCCC2`, the figure is 92.6%; as for `Cc1[nH]c2ccccc2c1C(=O)CN1CCCC(C)C1` (configuration not stated), -6.74%; as for `COc1ccc(N(Cc2cc3ccc(C)cc3[nH]c2=O)S(=O)(=O)c2ccccc2)cc1`, -1.62%.
In the case of `COc1cc(/C=C2\SC(=O)NC2=O)ccc1OCc1ccc(Cl)nc1`, the inhibition is -5.05%.
`COc1ccccc1NC(=O)CSc1nc2sc3c(c2c(=O)n1-c1ccccc1)CCN(C)C3`: the inhibition was 35.8% (active).
As for `COc1ccc(-c2ccc(CCC(=O)O)n2-c2ccc(O)cc2)cc1`, the figure is 4.87%; as for `O=C(Nc1ccc(C(=O)N2CCCCC2)cc1)c1cccc([N+](=O)[O-])c1`, 27.3%.
Take `CC(CCc1ccccc1)NC(=O)COC(=O)c1ccc(F)cc1` (configuration not stated): the inhibition is -4.73%.
As for `COc1cccc(NC(=O)C(C)Oc2ccccc2)c1` (configuration not stated), the figure is -3.55%; as for `O=C(N/N=C/c1ccccc1O)/C(=C/c1ccccc1)CCO`, 51.6% (active).
As for `Cc1ccc(-c2noc(CSc3nnc(-c4ccccc4)n3C)n2)cc1`, the figure is -2.98%; as for `CN(CC(=O)Nc1ccccc1C(F)(F)F)C(=O)Cc1ccccc1F`, 16.3%.
For `CN(Cc1ccc(F)cc1)C(=O)COc1ccc2ccccc2c1` the value was 26.4%; for `CCOC(=O)C1(Cc2ccccc2C)CCCN(S(C)(=O)=O)C1` (configuration not stated), -1.22%; for `COc1ccc(NC(=O)CSc2ncnc3[nH]ncc23)cc1`, -13.5%.
For the compound `COc1ccc(C2NC(=O)C(=O)/C2=C(\O)c2ccc(Cl)cc2)cc1OC` (configuration not stated), the inhibition was -18%.
As for `O=C(Nc1ccnn1C1CCN(Cc2cccc(OCCO)c2)CC1)C1CCCC1`, the figure is -5.27%; as for `O=C1NC(c2ccncc2)Nc2sc3c(c21)CCCC3` (configuration not stated), 64.1% (active); as for `O=C(O)c1ccc(NC(=O)c2cn(-c3ccccc3)nc2-c2ccc(Cl)cc2)cc1`, 24.5%.
Consider `Cc1ccc(C2CCN(C(=S)Nc3cccc(Cl)c3)C2)cc1` (configuration not stated), for which the inhibition is 47.7% (active).
Consider `COc1ccc(NC(=O)C(C)N2c3cccc4cccc(c34)S2(=O)=O)c(OC)c1` (configuration not stated), for which the inhibition was -11.7%.
As for `O=C(NC(=S)NC1CCS(=O)(=O)C1)c1cccc([N+](=O)[O-])c1` (configuration not stated), the figure is -10.3%.
As for `Cc1ccc(CNC(=O)C2(C(F)(F)F)C/C(=C\Cc3ccccc3)CCCO2)o1` (configuration not stated), the figure is -4.26% and 0.0699%.
For `COc1cccc(/C=C2/SC(=S)N(CC(=O)NC3C=CS(=O)(=O)C3)C2=O)c1` (configuration not stated) the value was 16.1%; for `O=C(O)CCn1c(Cc2ccccc2)nc2ccccc21`, 22.4%; for `CC(=O)N1c2ccc(S(=O)(=O)N3CCCC(C(=O)Nc4cccc(F)c4)C3)cc2CC1C` (configuration not stated), -2.88%.
`CC(C)c1ccc(NC(=S)NNc2ccc(Cl)c(C(=O)O)c2)cc1`: the inhibition is 52%.
In the case of `CC(OC(=O)c1ccccc1N1C(=O)C2C3CCC(C3)C2C1=O)C(=O)c1ccccc1` (configuration not stated), the inhibition was 5.16%.
As for `CCc1ccc(NC(=O)CC2C(=O)NCCN2C(=S)Nc2ccccc2)cc1` (configuration not stated), the figure is 1.19%; as for `Cc1cc(C(=O)N/N=C/c2ccccc2[N+](=O)[O-])c(C)o1`, 72.5% (active).
As for `CC(C)C(=O)OCC(=O)Nc1ccc2c(c1)CCC2`, the figure is 14.2%; as for `COc1ccc(-c2cn3ccsc3n2)cc1`, 43.6% (active).
For `CCCc1nnc(SCC(=O)N2C(C)CCCC2C)n1CC` (configuration not stated), the inhibition is 3.99%.
For `Cc1cc(Nc2ccc(C(=O)N3CCCCC3)cc2)c2cccc(C)c2n1` the value was -5.1%.
For `O=C(Cc1ccccc1)Nc1ccc(NC(=O)c2cccnc2)cc1`, the inhibition is -11.9%.
As for `COc1cccc2cc(-c3cc(=O)oc4cc(C)c(O)cc34)oc12`, the figure is 0.992%; as for `CCN(c1ccccc1)S(=O)(=O)c1cc2c(cc1C)n(C)c(=O)c(=O)n2C`, 10.4%; as for `O=C(NCCCO)c1cc2c([nH]c3ccccc32)c(-c2ccc(F)cc2)n1`, -5.91%.
As for `COc1ccc(/C=C/C(=O)Nc2ccc(C)cc2)cc1S(=O)(=O)N1CCOCC1`, the figure is 20.7%.
As for `COc1ccc(S(=O)(=O)NCCOc2ccccc2)cc1F`, the figure is 21%; as for `O=C(Nn1cnc2ccccc2c1=O)c1ccc(F)cc1Cl`, 71.8% (active).
For the compound `CCOCCCN(C)C1CCN(C(=O)c2oc3ccccc3c2NC(=O)Cc2cccc([N+](=O)[O-])c2)CC1`, the inhibition was 18.7%.
As for `CC(C)c1nnc(NC(=O)CCC(=O)N2CCN(c3cccc(Cl)c3)CC2)s1`, the figure is -4.62%; as for `Cc1nc(COc2cc3oc(=O)cc(C)c3cc2Cl)cs1`, 2.94%; as for `O=C(COc1ccc(Cl)cc1)Nc1ccc2oc(=O)ccc2c1`, 6.26%.
`COc1ccc(C)cc1Nc1nc(-c2c(C)[nH]c3ccccc23)cs1`: the inhibition is -3.8%.
For `CC(=O)c1ccc(NC(=O)CCNS(=O)(=O)c2cc(Br)cnc2N)cc1` the value was -8.28%; for `COC1=C/C(=C/c2c(N)n3nc(CC(=O)N4CCOCC4)sc3nc2=O)C=CC1=O`, -2.63%; for `Cc1cc(C)cc(NS(=O)(=O)Cc2ccccc2)c1`, 40.6%.
For the compound `O=C(OCC#CCSc1nnc(-c2ccncc2)o1)c1sc2ccccc2c1Cl`, the inhibition was -13.4%.
For `CCOC(=O)CSc1nnc(-c2ccncc2)o1` the value was -2.72%.
As for `CCOC(=O)C1(Cc2ccccc2C)CCCN(C(=O)c2ccc(COC)o2)C1` (configuration not stated), the figure is 121% (active); as for `COc1ccc(N(C)C(=O)CCS(=O)(=O)c2cccc3nsnc23)cc1`, -7.02%.
Regarding `CCOc1ccc2[nH]c3nc(SCC(=O)NC4CCCC4)nnc3c2c1`, the inhibition was -5.52%.
Consider `Clc1ccc2nc(CSc3ccccc3)cn2c1`, for which the inhibition is 31.5% (active).
As for `Cc1ccn(-c2cccc(-n3ccc(C)n3)n2)n1`, the figure is 132% (active); as for `COc1ccccc1-c1nnc(SCC(=O)Nc2ccccc2)o1`, 22.9%.
`Cc1ccc(NC(=O)c2cc(-c3ccccc3O)n[nH]2)cc1C`: the inhibition was 40.6%.
In the case of `Cc1c(C(=O)N(C)CCc2cnn(C)c2)oc2c(F)cccc12`, the inhibition was 2.81%.
As for `O=C(c1ccc(F)cc1)n1cc(C(=S)N2CCOCC2)c2ccccc21`, the figure is -2.34%; as for `COc1ccc(S(=O)(=O)N(CC(=O)NCc2ccco2)c2ccc(F)cc2)cc1`, 35.2%; as for `CC1CCN(C(=O)c2ccc(CSc3ccc(Cl)cc3)cc2)CC1`, 0.865%.
As to `Cc1[nH]c2ccccc2c1SCC(=O)Nc1nccs1`, the inhibition is 63.6% (active).
`CC(=O)Nc1ccc(NC(=O)CC2CCCC2)cc1`: the inhibition was 48.2% (active).
As for `Cc1nn(C)c(C(=O)NNC(=S)NC2CCCCC2)c1Cl`, the figure is 14.6%; as for `Cc1cc(C)cc(NC(=O)NCc2ccccn2)c1`, -1.91%.
Take `O=C(NNC(=O)c1ccco1)Nc1ccccc1`: the inhibition was 8.84%.
As for `Cc1nn(-c2ccccn2)c2c1C(c1ccncc1)C1=C(CC(C)(C)CC1=O)N2` (configuration not stated), the figure is -3.23%.
With `CCOC(=O)c1c(NC(=O)/C=C/c2ccco2)sc(C)c1C`, the inhibition was -12.1%.
For the compound `COc1ccc(-c2csc(NC(=O)COC(=O)Cc3ccc(Cl)cc3Cl)n2)cc1`, the inhibition was 64% (active).
On to `COc1ccc(NC(=O)CCCC(=O)c2ccccc2)cc1`, for which the inhibition was 6.27%.
As for `COc1ccccc1N=Nc1c(O)[nH]c(=S)[nH]c1=O`, the inhibition was 29.2% (active).
For `CC(C)(C)n1ncc2c(=O)n(Cc3ccc(Cl)cc3)cnc21` the value was 33.8%; for `COc1ccc(C(=O)NCCCN2CCOCC2)cc1Br`, -13.5%.
For `CC1CCN(C(=O)c2ccc3c(c2)NC(=O)CN3)CC1` the value was -6.93%.
For `CC(=O)c1ccc2c(ccc3ccccc32)c1` the value was 50.4% (active); for `O=C(NCCCN1CCCCCC1)c1ccc(N2CCCC2=O)cc1`, 0.987%.
For `O=C(Nc1cccc([N+](=O)[O-])c1)Nc1ccc(Cl)cn1`, the inhibition was 0.898%.
As for `O=C(O)c1ccc(-n2nc(-c3ccccc3)c3ccccc3c2=O)cc1`, the figure is 17.9%; as for `O=C(O)CCCCc1nc2ccccc2s1`, -9.29%; as for `Cc1ccc(NC(=O)CN2C(=O)NC(C)(c3ccc(Cl)cc3)C2=O)c(Br)c1` (configuration not stated), -4.27%.
For `Cn1cc([N+](=O)[O-])c(C(=O)Nc2ccc3c(c2)OCCO3)n1`, the inhibition was 53.6% (active).

The record behind these values is PubChem BioAssay AID2315 (National Center for Advancing Translational Sciences (NCATS), 2010).
